Laboratory results: PubChem BioAssay AID1224921 (Broad Institute, 2016)
About 350 (25%) of roughly 1,400 compounds were called active. Not shown: some 2% with an inconclusive outcome. No rule for the calls is given here. Only a sample is shown. Entries with a potency or affinity are not part of this list.

Assay: inhibitors of Clostridioides difficile proliferation – 4-point retest, confirmation (AID 1224921);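 also: plate controls were DMSO wells for no effect and levofloxacin 16 µg/mL wells for full effect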
Details: Clostridioides difficile clinical isolate growth, OD600, 24 h, active compounds read low; at 30 µM unless noted

Max activity, inactive:
COc1ccccc1C(=O)Nc1ccc2c(c1)OC[C@@H](C)N(CC1CC1)C[C@@H](C)[C@H](OC)CN(C)C2=O 19.1%
CO[C@@H]1CN(C)C(=O)c2ccc(NC(=O)c3nc4ccccc4s3)cc2OC[C@@H](C)N(Cc2ccncc2)C[C@H]1C 30.6%
CCCC#Cc1ccc2c(c1)O[C@H](CN(C)Cc1ccncc1)[C@H](C)CN([C@H](C)CO)S2(=O)=O 6.31%
C[C@@H]1CN([C@H](C)CO)C(=O)c2cccc(NC(=O)Nc3ccc4c(c3)OCO4)c2O[C@H]1CN(C)S(=O)(=O)c1ccc(Cl)cc1 -12.1% [at 8 µM]
CC(C)CC#Cc1ccc2c(c1)O[C@@H](CN(C)Cc1cccnc1)[C@H](C)CN([C@@H](C)CO)S2(=O)=O 42%
COc1ccccc1C#Cc1ccc2c(c1)O[C@H](CN(C)Cc1ccncc1)[C@@H](C)CN([C@@H](C)CO)S2(=O)=O 48.6%
CCCNC(=O)N(C)C[C@@H]1Oc2cc(C#Cc3ccccn3)ccc2S(=O)(=O)N([C@@H](C)CO)C[C@H]1C 9.97%
CO[C@H]1O[C@H](CO)[C@@H](OC(=O)Nc2ccc3c(c2)OCO3)[C@H](OC(=O)Nc2ccccc2)[C@H]1OC(=O)Nc1ccccc1 10.7%
CCC(=O)N[C@H]1C=C[C@@H](CC(=O)OC)O[C@@H]1CO -10.5%
CN1C(=O)c2cc(NC(=O)Cc3ccccc3)ccc2OC[C@H]2O[C@@H](CC(=O)NCC3CC3)CC[C@H]21 -7.83%
O=C(C[C@@H]1C[C@@H]2c3cc(NC(=O)Nc4ccc(C(F)(F)F)cc4)ccc3O[C@@H]2[C@H](CO)O1)NCc1ccc(Cl)cc1 27.7%
CCC(=O)Nc1ccc2c(c1)OC[C@H](C)N(CC1CCCCC1)C[C@@H](C)[C@@H](OC)CN(C)C2=O 8.81%
CCCN1[C@@H]2c3ccc(-c4ccc(F)cc4)c(=O)n3C[C@@H]2[C@@H](CO)[C@@H]1C(=O)N[C@@H](C)c1ccccc1 -8.45%
COc1ccccc1-c1ccc2c(c1)O[C@@H](CN(C)C(=O)c1ccccc1)[C@@H](C)CN([C@@H](C)CO)S2(=O)=O 29.9%
COCC(=O)Nc1ccc2c(c1)OC[C@H](C)N(Cc1ccccc1)C[C@@H](C)[C@@H](OC)CN(C)C2=O 5.39%
CCCC(=O)Nc1ccc2c(c1)C(=O)N(C)C[C@H](OC)[C@@H](C)CN(S(=O)(=O)c1cn(C)cn1)[C@@H](C)CO2 -11.7%
C[C@H]1CCCCO[C@@H](CN(C)Cc2ccc(C(=O)O)cc2)[C@@H](C)CN([C@@H](C)CO)C(=O)c2cc(NC(=O)Nc3ccc4c(c3)OCO4)ccc2O1 -7.43%
